# Bioassay records deposited in PubChem BioAssay by National Center for Advancing Translational Sciences (NCATS).
# In the library only some 18% were active in any assay of this set; here they are far more common.
# TDP1 block – blocks human tyrosyl-DNA phosphodiesterase 1; Q9NUW8; recombinant TDP1, AlphaScreen DNA substrate cleavage; Potency, µM (titrated, usually from 130 µM), for the others: top-dose activity change, negative = inhibition, actives largely listed as inhibitors; 350,000 compounds, 0.28% hits; AID 485290; note: potency is the fitted concentration of half-maximal effect; % is set by controls: 0 for no effect and ±100 for the full control effect; nearly all actives have a fitted effect of over 40% in size
# Target sequence (Q9NUW8 whole entry, looked up): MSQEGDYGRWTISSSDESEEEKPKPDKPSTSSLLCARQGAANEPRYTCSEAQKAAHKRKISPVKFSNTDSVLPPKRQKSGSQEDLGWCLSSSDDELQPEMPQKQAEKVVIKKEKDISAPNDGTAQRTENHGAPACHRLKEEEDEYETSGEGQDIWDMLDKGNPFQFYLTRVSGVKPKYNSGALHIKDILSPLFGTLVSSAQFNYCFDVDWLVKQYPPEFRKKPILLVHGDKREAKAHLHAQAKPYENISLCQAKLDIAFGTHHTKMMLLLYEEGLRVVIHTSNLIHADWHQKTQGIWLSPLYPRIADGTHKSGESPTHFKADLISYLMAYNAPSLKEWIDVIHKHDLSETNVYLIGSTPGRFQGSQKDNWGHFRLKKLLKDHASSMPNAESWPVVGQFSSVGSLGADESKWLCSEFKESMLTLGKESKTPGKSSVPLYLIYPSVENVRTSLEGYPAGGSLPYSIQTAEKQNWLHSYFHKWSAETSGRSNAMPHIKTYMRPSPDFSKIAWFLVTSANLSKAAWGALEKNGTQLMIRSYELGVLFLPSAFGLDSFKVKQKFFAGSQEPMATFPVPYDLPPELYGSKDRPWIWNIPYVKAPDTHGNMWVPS
#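 E. coli-derived human Tdp1, 1 nM final. Cpd preinc 15 min RT; substrate 15 nM final, 5 min RT; AS bead mix 10 ug/ml final, 10 min RT. Signal loss = tyrosine-FITC cleavage. No-enzyme wells = max signal.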
# TGFb SMAD3 inh – blocks TGF-b signaling. HepG2 CAGA-GFP TGF-b/SMAD3 reporter, GFP fluorescence, 18 h; TGF-beta stimulated, 500 pg/mL final. AID 588855. 410,000 compounds, 1.2% hits. Potency, µM (top dose mostly 46.1 µM), for inactives: at the top dose activity, negative = inhibition, usual class: inhibitors; note: potency is the fitted concentration of half-maximal effect; % is set by controls: 0 for no effect and ±100 for the full control effect; nearly all actives have a fitted effect of over 65% in size
#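 First, reporter cells (HEPG2 CAGA-GFP) rested 2 h at 37 degrees C. Next, compounds were pinned in and TGF-beta added to 500 pg/mL final. After 18 h, GFP was imaged per cell and summed per well.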
# HepG2 viability – HepG2 cytotoxicity, counter-screen for TGF-b inhibitors | HepG2 CAGA-GFP viability, ATP luminescence, 18 h | 410,000 compounds, 0.76% hits | Potency, µM (titrated, usually from 46.1 µM), inactives show at the top dose activity change, negative = cytotoxicity, most hits filed as cytotoxic; note: potency is the fitted concentration of half-maximal effect
#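 CellTiter-Glo luminescence gave cytotoxicity after 18 hours at 37 degrees C. The cells were HepG2 CAGA-GFP in 1% FBS DMEM, stimulated with 500 pg/mL TGF-beta after compound addition. %Activity was normalised to no-cell wells (complete cell-killing) and DMSO (no toxicity), and curves were fitted and classified.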
# DT40 TDP1 no CPT – qHTS for Inhibitors of human tyrosyl-DNA phosphodiesterase 1 (TDP1): qHTS in cells in absence of CPT. DT40 Tdp1-/- hTDP1 cells, no CPT, ATP luminescence, 48 h. Potency, µM (series often up to 46.2 µM), inactives show at the highest dose activity change, negative = growth inhibition, actives largely listed as inhibitors. 420,000 compounds, 15% hits; note: potency is the fitted concentration of half-maximal effect; % is set by controls: 0 for no effect and ±100 for the full control effect; nearly all actives have a fitted effect of over 55% in size
#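 Seeded 400 DT40-hTDP1 cells/well (vehicle DMSO, no 20 nM CPT); pinned compounds; ≥48 hr at 37 °C; CellTiter-Glo luminescence as viability measure.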
# DT40 TDP1 CPT – DT40-hTDP1 cell growth loss with CPT | chicken DT40 Tdp1-/-;hTDP1 cells + 20 nM CPT, ATP luminescence, 48 h | Potency, µM (doses to about 46.2 µM), for inactives: at the top dose activity change, negative = growth inhibition, most hits filed as inhibitors | 420,000 compounds, 12% hits | AID 686979; note: potency is the fitted concentration of half-maximal effect; % is set by controls: 0 for no effect and ±100 for the full control effect; nearly all actives have a fitted effect of over 55% in size
#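 Chicken DT40 Tdp1-/- cells stably complemented with human TDP1 were seeded at 400 cells/well in medium containing 20 nM camptothecin, exposed to pin-transferred compounds, and grown at 37 °C for at least 48 hr. Viability was read as ATP luminescence.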
# IL-1B inflam inh – inhibitors of inflammasome signaling (IL-1 beta secretion); THP-1 LPS/ATP IL-1B secretion, AlphaLISA, 16 h; hits give low values; activity change, % at 57.5 µM; 360,000 compounds, 4.7% hits; in the data active = activity change below about -50%; inconclusive = mostly about -30% to -49%; note: % is set by controls: 0 for no effect and ±100 for the full control effect
#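 Secreted IL-1B measured by AlphaLISA bead assay after 16 h compound exposure of THP-1 cells; compounds (final up to 57.5 uM) added 1 h before LPS (250 ng/mL) and ATP (1.25 mM) stimulation; lower signal means less secretion.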
# * marks the source's active call; other numbers are inactive results; i = inactive; ? = inconclusive; · = no result shown; [ ] = dose if it differs, or a comment. Unless noted, calls come from the whole dose curve; as a rule, active = well fitted curve in the direction sought with a large enough effect; inconclusive = small, poorly fitted or top-dose-only effect, or another doubt; inactive = no such curve, though single readings can be large; an effect the other way counts as inactive or inconclusive.
SMILES,TDP1 block,TGFb SMAD3 inh,HepG2 viability,DT40 TDP1 no CPT,DT40 TDP1 CPT,IL-1B inflam inh
CCC1COCCS(=O)(=O)N1Cc1ccc(Cl)cc1 (stereo not drawn),·,?,-5.1%,?,?,10.1
CCc1cc(C(=O)NCC(c2cccs2)N2CCOCC2)sc1C (stereo not drawn),-0.2%[0.505 µM],0.0%,0.0%,23.1µM*,?,12.2
COc1cc(OC)c(/C=N/NC(=O)c2ccncc2)c(OC)c1,2.3%,14.8%,7.8%,-6.7%,-0.1%,2.4
COc1ccc(Cn2c(=O)c3oc4ccccc4c3n(CC(=O)Nc3cc(C)cc(C)c3)c2=O)cc1,2.6%,-0.4%,7.4%,-0.7%,-7.1%,·
O=C(Nc1cccnc1)c1ccc(S(=O)(=O)N2CCCCCC2)cc1,7.9%,17.2%,-0.5%,?,-27.2%,-17.7
CSCC(C)N1CCC(CO)(CCc2ccccc2)CC1 (stereo not drawn),0.0%,5.8%,-15.4%,-21.2%,-21.9%,-17.9
COc1ccccc1Cn1c(CNS(=O)(=O)c2ccc(CC(C)C)cc2)nc2cccnc21,6.6%,12.6µM*,-24.6%,13µM*,20.6µM*,·
Cc1ccc(NC(=O)CN2C(=O)S/C(=C/c3ccncc3)C2=O)cc1,5.2%,11.0%,-6.4%,?,16.4µM*,-5.0
COc1cc2cc(CN(CCc3ccccc3C)C(=S)NCCCN(C)C)c(=O)[nH]c2cc1OC,4.2%,-29.3%,-66.9%,16.4µM*,?,-0.4
COc1ccc2[nH]cc(CCNc3nc(-c4ccc(C(=O)N(C)C)cc4)nc4ccccc34)c2c1,4.5%[56.1 µM],·,·,7.31µM*,20.6µM*,·
N#Cc1c(NCCN)nc(-c2ccco2)c2c1CCCC2,3.9%,?,-29.0%,?,?,-104.8*
O=C(/C=C/c1ccc(Br)cc1)N1CCN(c2cccc(C(F)(F)F)c2)CC1,1.9%,?,-36.8%,?,?,?
Cc1noc(C)c1COC(=O)CCc1nc2ccccc2s1,3.8%,11.0%,0.2%,-10.3%,-13.8%,-0.6
COc1ccc(C(=O)C2CCCN(Cc3cccn3-c3ccccn3)C2)c(OC)c1 (stereo not drawn),1.2%,?,-13.9%,6.51µM*,8.2µM*,-92.8*
C(=N\Nc1nc(N2CCCCC2)nc(N2CCCCC2)n1)/c1c[nH]c2ccccc12,4.7%,?,-58.4%,16.4µM*,?,-59.8*
Cc1nc(N2CCOCC2)nc(N2CCCCC2C)c1[N+](=O)[O-] (stereo not drawn),10.7%,7.1%,-25.5%,?,?,27.7
ClCCn1cnc2c(SCc3ccccc3)ncnc21,·,-4.6%,-9.4%,1.84µM*,?,-55.5*
CCOCCc1nnc(NC(=O)Cc2c(F)cccc2Cl)s1,0.0%,-5.1%,-1.0%,1.6%,-8.8%,-21.9
Cc1cccc(NC(=O)N2CCN(C(=O)c3nsc4ccccc34)CC2)c1C,8.1%,0.0%,-1.3%,?,-3.4%,·
CCn1ncc(Br)c1C(=O)Nc1ccn(C23CC4CC(CC(C4)C2)C3)n1,2.6%,-14.0%,-13.6%,13µM*,20.6µM*,39.4
CSc1ccc(N=Nc2c(C)[nH]n(C)c2=O)cc1,8.9%,6.8%,-17.7%,?,4.0%,·
CN(C(=O)CSc1nnc(-c2cccs2)o1)C1CCS(=O)(=O)C1 (stereo not drawn),2.6%,-8.4%,-7.3%,-5.8%,8.0%,-6.0
c1ccc2cc(OCCCn3ccnc3)ccc2c1,·,-10.5%,-8.5%,?,20.6%,?
Cc1onc(-c2ccccc2Cl)c1C(=O)Oc1ccc(Cl)cc1Cl,-5.2%,?,-27.6%,20.6µM*,16.4µM*,·
O=C(CC1SC(N2CCCC2)=NC1=O)Nc1ccc(C(=O)NCCOc2ccccc2F)cc1 (stereo not drawn),1.6%,-0.3%,-10.1%,-2.0%,10.8%,-12.4
SMILES,TDP1 block,TGFb SMAD3 inh,HepG2 viability,DT40 TDP1 no CPT,DT40 TDP1 CPT,IL-1B inflam inh
CCOC(=O)Cc1ccc(Nc2nc(NCc3cccs3)nc3ccsc23)cc1,·,8.3%,-21.6%,20.6µM*,20.6µM*,-83.9*
S=C(NCc1ccc2c(c1)OCO2)NCc1ccc2c(c1)OCO2,5.6%,6.5%,9.0%,-8.6%,2.6%,30.7
COc1nnc(-c2ccc(N3CCCCC3)c(NC(=O)C3CCCCC3)c2)c2ccccc12,0.0%,?,-46.1%,?,-22.5%,66.1
CCOC(=O)N1CCN(C(=O)c2ccccc2NS(=O)(=O)c2ccc(C)cc2)CC1,5.5%[56.1 µM],14.0%,-2.3%,-18.2%,-7.9%,11.8
Cc1ccc(C)c(S(=O)(=O)c2nnn3c2nc(NC(C)C)c2sccc23)c1,5.1%,?,-42.7%,?,23.1µM*,·
CC(C)(C)C1CCc2c(sc(N)c2C(N)=O)C1 (stereo not drawn),4.2%,-16.6%,-2.0%,18.4µM*,23.1µM*,-64.4*
CCOc1ccc(NS(=O)(=O)c2ccc3c(c2)CCCN3C(=O)C2CCC2)cc1,9.9%,?,-16.2%,?,?,·
Cc1ccccc1-c1cncnc1Nc1ccc(F)cc1,·,·,·,-24.3%,-28.6%,·
COc1ccccc1/C=N/NC(=O)c1nnn(-c2nonc2N)c1-c1cccs1,-1.6%,-16.6%,-9.1%,-15.4%,23.1µM*,13.7
CCc1nc2c(OCC(=O)c3ccc(Cl)cc3Cl)cccn2c1N(C)C(=O)c1cccs1,·,?,-19.6%,18.4µM*,16.4µM*,?
Cc1ccc(-n2c(C)cc(C3N=C(N)Nc4nc5ccccc5n43)c2C)c(C)c1 (stereo not drawn),11.4%,?,-110.3%,23.1µM*,20.6µM*,?
COc1ccc(-c2cnc(C(N)=O)c(=O)[nH]2)cc1,·,-8.1%,4.3%,-4.6%,-25.2%,-4.6
CCCn1c(CNS(=O)(=O)c2ccc(C)cc2)nc2ccccc21,0.0%,-20.5%,-22.0%,?,?,37.1
